Results reported in PubChem BioAssay (NCATS).
“And” between values parts separate entries of the source, which are not always exact repeats. Equal values may be shown once. Inconclusive results are not listed. More than one record can exist for a structure, and the calls need not agree. The source made the active and inactive calls. Unless noted, the call rests on the fitted dose curve; in most records, active means well fitted curve in the direction sought with a large enough effect; inconclusive means small, poorly fitted or top-dose-only effect, or another doubt; inactive means no such curve, though single readings can be large; an effect the other way counts as inactive or inconclusive.

Tests used:
[1] = qHTS assay for small molecule disruptors of the mitochondrial membrane potential - 1 hr assay (AID 651754; calls by dose curve; further: nearly all actives have a fitted effect of over 35% in size; further: potency means the concentration at half of the fitted maximal effect)
Outline: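 Read-out: dye fluorescence at 490 nm ex/535 nm em (monomers) and 540 nm ex/590 nm em (aggregates) in HepG2 cells. Compound exposure 1 hr at 37C, followed by 30 min dye loading.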

[2] = qHTS assay for small molecule disruptors of the mitochondrial membrane potential - 5 hr assay (AID 651755; calls by dose curve; further: nearly all actives have a fitted effect of over 40% in size; further: potency means the concentration at half of the fitted maximal effect)
Outline: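 Membrane-potential dye readout: red aggregate (540 ex/590 em) versus green monomer (490 ex/535 em) fluorescence after 30 min dye loading, following 5 hr compound exposure at 37C of overnight-plated HepG2 cells.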

[3] = biological target: Peroxisome proliferator-activated receptor alpha (Homo sapiens) (UniProt Q07869); assay: qHTS assay for small molecule agonists of the peroxisome proliferator-activated receptor alpha (PPARalpha) signaling pathway (AID 651778); conditions: PathHunter PPARalpha complementation, chemiluminescence, 6 h; hits give high values; further: % of control where 0% means no effect
Outline: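 Chemiluminescence from complemented enzyme reported PPARalpha activation in cells after 6 hr of compound treatment at 37 C. The detection reagent was incubated for 60 min at room temperature, and compounds were scored as agonists.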

[4] = qHTS assay for small molecule agonists of the antioxidant response element (ARE) signaling pathway measured by Nrf2-dependant transcriptional activity (AID 720636; active means well fitted curve in the direction sought with a large enough effect in the repeat runs; an effect the other way counts as inactive or inconclusive;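 further: HepG2 cells with an ARE-driven luciferase reporter; % of control where 0% means no effect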)
Outline: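 HepG2 ARE-luc reporter line, 1% dialyzed FBS; 6 hr attachment at 37 C, compound pinned in, 16 hr at 37 C/5% CO2; ONE-Glo, 30 min RT, luminescence read.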

[5] = qHTS assay for small molecule antagonists of the retinoid-related orphan receptor gamma (ROR-gamma) signaling pathway - cell viability counter screen (AID 720652; active means well fitted curve in the direction sought with a large enough effect in the repeat runs; an effect the other way counts as inactive or inconclusive;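 further: CHO reporter cells with doxycycline-induced ROR-gamma expression; series mostly up to about 92 µM; compound exposure lasted 16 hr before ATP read; on the % scale 0 is the no-effect control and ±100 the full control effect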)
Outline: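 CHO RORE-LUC/TET-ROR line, 1,000 cells/well, 37 C 5% CO2 5 hr; cpd or DMSO + doxycycline induction, 16 hr. CellTiter-Glo, 30 min RT, luminescence = ATP content.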

[6] = qHTS assay for small molecule activators of the nuclear factor-kappa B (NF-kB) signaling pathway (AID 651749; active means well fitted activation curve with a large enough effect in the signal ratio; the % refers to the signal ratio; further: series mostly up to about 77 µM; % of control where 0% means no effect); conditions: NF-kB-bla ME-180 cells, beta-lactamase FRET ratio, 16 h; hits give high values
Outline: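 FRET-based beta-lactamase detection in ME-180 cells reports NF-kB response-element-driven transcription following overnight (16 hr) compound treatment.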

[7] = biological target: Tumor necrosis factor (Homo sapiens) (UniProt P01375); assay: qHTS assay to identify small molecules that stimulate Tumor Necrosis Factor-alpha (TNF-alpha) secretion (AID 651757; active means well fitted curve in the direction sought with a large enough effect in the signal ratio; the % refers to the signal ratio; further: 0% is about no effect)
Outline: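 THP-1 cells, 3000/well; compound 17 hrs, 37 C; add cryptate/XL665 anti-TNF-alpha antibody pair; 3 hr RT; TR-FRET (HTRF) read of secreted TNF-alpha. Quantitative HTS format.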

[8] = qHTS assay for environmental chemicals that activate the Aryl hydrocarbon Receptor (AhR) signaling pathway (AID 651777); conditions: 1A2-DRE human hepatoma cells, luciferase, 24 h; activation: hits give high values; further: nearly all actives have a fitted effect of over 15% in size; further: potency means the concentration at half of the fitted maximal effect; on activation: % of control where 0% means no effect
Outline: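 Luminescence read-out: One-Glo added for 30 min at RT after 24 hr compound treatment (37 C, 5% CO2) of human hepatoma cells expressing a DRE/CYP1A2 promoter–luciferase reporter; increased signal indicates AhR activation.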

[9] = biological target: Nuclear receptor ROR-gamma (Homo sapiens) (UniProt P51449); assay: qHTS assay for small molecule antagonists of the retinoid-related orphan receptor gamma (ROR-gamma) signaling pathway (AID 651802);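 further: CHO cells with doxycycline-induced ROR-gamma expression; luciferase reporter luminescence driven by ROR response element; series mostly up to about 92 µM; on the % scale 0 is the no-effect control and ±100 the full control effect; nearly all actives have a fitted effect of over 60% in size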
Outline: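 Luciferase read-out: ONE-Glo luminescence after 30 min at room temperature, following 16hr doxycycline induction at 37C, 5% CO2 of CHO cells with TET-inducible ROR and RORE-LUC reporter; decreased luminescence = reduced reporter activity.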

[10] = qHTS assay to identify small molecules that stimulate interleukin-8 (IL-8) secretion (AID 651758; active means well fitted activation curve with a large enough effect in the signal ratio; the % refers to the signal ratio; further: 0% is about no effect)
Outline: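 Secreted IL-8 measured homogeneously by TR-FRET (two labelled anti-IL-8 antibodies, 1-3 h at room temperature) after a 16 h, 37 C compound treatment of THP-1 cells at 2000 cells/well.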

[11] = biological target: Arylsulfatase A (Homo sapiens) (UniProt P15289); assay: qHTS screen for enhancers of Arylsulfatase A (ASA1): LOPAC Validation Assay (AID 720538); conditions: outcome: dose series up to 57.5 µM
Outline: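 SV40-transformed skin fibroblasts from an MLD patient (ASA-I179S) were treated with compounds for 48h at 37 degree C, then lysed with 0.5mM pNCS final substrate for 14h at room temperature; NaOH stop, fluorescence read (Ex=525 nm; Em=598 nm).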

[12] = qHTS for compounds that reverse cellular toxicity of Amyloid beta (A-beta) peptide in yeast: LOPAC Validation Assay (AID 720559);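 further: plate controls were DMSO for no effect and equimolar ferric chloride plus clioquinol rescue for full effect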
Outline: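 Yeast cells expressing toxic A-beta were combined with pinned compounds in growth medium and incubated 48 hr at 30 C. Growth was read as absorbance at 600 nm and normalized to DMSO and to an equimolar FeCl3/clioquinol positive control.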

[13] = qHTS for Activators of Parkin Expression: LOPAC Validation Assay (NLuc Reporter) (AID 720572)
Outline: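 Compound effects on Parkin promoter activity were measured as NanoLuc luminescence after 24 h at 37 C. The neuronal reporter line also carried FLuc, which was read first. LOPAC compounds were tested at 7 concentrations, with normalization to DMSO (0%) and positive control (100%).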

[14] = qHTS for Activators of Parkin Expression: LOPAC Validation Assay (FLuc Reporter) (AID 720573)
Outline: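 Neuronal cell line stably carrying FLuc/NLuc coincidence reporter under Parkin promoter; cells plated 24 h, then compounds added in 7-point dose response for 24 h at 37 C. FLuc luminescence read; normalized to DMSO and positive control (100%).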

[15] = biological target: Hexokinase-4 (Homo sapiens) + Glucokinase regulatory protein (Homo sapiens) (UniProt P35557+Q14397); assay: qHTS assay for inhibitors of recombinant human GCK-GKRP interaction: Diaphorase-coupled assay (AID 743205)
Outline: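 GST-GCK (10 nM) with FLAG-GKRP (10 nM), 5 mM glucose and 0.4 mM ATP in pH 7.6 Hepes; compounds preincubated 20 min with substrate. G6PDH/diaphorase coupling converts resazurin to resorufin, read kinetically (ex 525/em 590 nm) for 30 min.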

[16] = biological target: Tyrosine-protein kinase Yes (Homo sapiens) (UniProt P07947); assay: qHTS for small molecule inhibitors of Yes1 kinase: Primary Screen (AID 686947); further: nearly all actives have a fitted effect of over 60% in size; further: potency means the concentration at half of the fitted maximal effect
Outline: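 In this qHTS format, inhibition is expressed relative to DMSO controls with enzyme (maximum) and without enzyme (minimum). The 60 min room-temperature reaction uses 0.1 mM ATP, with ADP detected by luminescence.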

[17] = qHTS for small molecule inhibitors of Yes1 kinase: Counter Assay (AID 686950);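 further: no kinase present so only ADP-Glo detection of a fixed ADP amount is tested; luminescence from ADP-Glo reporting ADP in a fixed ATP and ADP mixture; series mostly up to about 77 µM; 0% = DMSO wells with ATP plus ADP and -100% = ATP-only wells without ADP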
Outline: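 ADP-Glo luminescence read after a 60 min room-temperature incubation of compound with an ATP/ADP mix (0.08 mM/0.02 mM) and no kinase, following a 20 min compound preincubation. Signal scaled between ATP+ADP (max) and 0.1 mM ATP-only (min) wells; Tris pH 7.5, Mg2+, DTT.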

[18] = qHTS for Inhibitors of Ubiquitin-specific Protease USP2a Using CHOP2 as the Reporter: K633 Counterscreen (AID 652168); further: series mostly up to about 57 µM; % of control where 0% means no effect
Outline: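 Detection-system control: fluorescence of K48-linked DiUb-4IQF substrate (100 nM as added) tracked over time, Ex 525/Em 598, with pinned compounds and no enzyme, in pH 8 Tris buffer containing beta-mercaptoethanol and 0.05% Chaps.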

[19] = qHTS for Inhibitors of Ubiquitin-specific Protease USP2a Using CHOP2 as the Reporter: Cytotox Assay (AID 652170);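 further: HCT116 human colon cancer cells at 600 per well; series mostly up to about 46 µM; plate controls were DMSO-treated cells for no effect and wells without cells for full effect; nearly all actives have a fitted effect of over 70% in size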
Outline: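 Cytotoxicity read as ATP luminescence (CellTiter-Glo) after 72 hr compound treatment at 37 deg C. Cells: HCT116, 600/well in DMEM plus 10% FBS. Normalization between DMSO-treated cells and cell-free wells.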

[20] = biological target: Ubiquitin carboxyl-terminal hydrolase 2 (Homo sapiens) (UniProt O75604); assay: qHTS for Inhibitors of Ubiquitin-specific Protease USP2a Using CHOP2 as the Reporter: K484 Substrate (AID 652173);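 further: cleavage of internally quenched K48 di-ubiquitin substrate measured as rising fluorescence over time; nearly all actives have a fitted effect of over 70% in size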
Outline: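 Kinetic fluorescence (Ex 525/Em 598) tracked cleavage of an internally quenched K48 di-ubiquitin substrate, added as a 100 nM solution. The enzyme was added as a 5 nM USP2 solution before compound pinning, with no-enzyme controls. Buffer: Tris pH 8, beta-mercaptoethanol, CHAPS.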

Sequence of Tumor necrosis factor (Homo sapiens) (P01375 whole entry, looked up): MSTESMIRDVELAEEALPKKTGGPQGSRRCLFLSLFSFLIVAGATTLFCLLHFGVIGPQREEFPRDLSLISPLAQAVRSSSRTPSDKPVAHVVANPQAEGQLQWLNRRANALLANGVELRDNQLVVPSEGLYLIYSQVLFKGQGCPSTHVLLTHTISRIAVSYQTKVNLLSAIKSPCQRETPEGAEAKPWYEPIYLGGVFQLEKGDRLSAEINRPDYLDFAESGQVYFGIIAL
Sequence of Arylsulfatase A (Homo sapiens) (P15289 whole entry, looked up): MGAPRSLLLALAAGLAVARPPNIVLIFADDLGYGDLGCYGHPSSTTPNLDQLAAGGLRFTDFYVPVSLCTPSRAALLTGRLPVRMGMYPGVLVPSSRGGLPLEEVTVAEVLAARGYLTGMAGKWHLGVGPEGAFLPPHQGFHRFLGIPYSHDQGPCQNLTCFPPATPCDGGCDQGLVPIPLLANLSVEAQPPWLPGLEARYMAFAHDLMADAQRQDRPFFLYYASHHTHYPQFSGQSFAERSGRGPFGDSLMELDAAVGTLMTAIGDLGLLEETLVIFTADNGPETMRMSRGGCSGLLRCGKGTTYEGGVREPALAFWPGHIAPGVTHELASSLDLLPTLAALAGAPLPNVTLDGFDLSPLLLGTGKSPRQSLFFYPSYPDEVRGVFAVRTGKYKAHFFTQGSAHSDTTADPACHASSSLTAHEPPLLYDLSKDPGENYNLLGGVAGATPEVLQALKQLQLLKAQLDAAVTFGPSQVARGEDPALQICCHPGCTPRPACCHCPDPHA
Sequence of Hexokinase-4 (Homo sapiens) + Glucokinase regulatory protein (Homo sapiens) (P35557 whole entry, looked up): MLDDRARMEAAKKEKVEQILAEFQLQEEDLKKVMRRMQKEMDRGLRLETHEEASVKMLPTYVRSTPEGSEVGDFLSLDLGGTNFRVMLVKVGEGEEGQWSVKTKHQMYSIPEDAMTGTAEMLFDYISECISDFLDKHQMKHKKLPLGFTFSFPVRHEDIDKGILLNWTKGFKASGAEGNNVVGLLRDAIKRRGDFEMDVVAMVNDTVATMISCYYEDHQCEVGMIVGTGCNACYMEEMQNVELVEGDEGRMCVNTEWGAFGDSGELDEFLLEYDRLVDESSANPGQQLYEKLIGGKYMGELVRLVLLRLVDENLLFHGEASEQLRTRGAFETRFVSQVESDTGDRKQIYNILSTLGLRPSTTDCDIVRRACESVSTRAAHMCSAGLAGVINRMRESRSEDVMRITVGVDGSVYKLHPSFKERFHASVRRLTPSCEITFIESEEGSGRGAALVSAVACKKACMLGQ
Sequence of Hexokinase-4 (Homo sapiens) + Glucokinase regulatory protein (Homo sapiens) (Q14397 whole entry, looked up): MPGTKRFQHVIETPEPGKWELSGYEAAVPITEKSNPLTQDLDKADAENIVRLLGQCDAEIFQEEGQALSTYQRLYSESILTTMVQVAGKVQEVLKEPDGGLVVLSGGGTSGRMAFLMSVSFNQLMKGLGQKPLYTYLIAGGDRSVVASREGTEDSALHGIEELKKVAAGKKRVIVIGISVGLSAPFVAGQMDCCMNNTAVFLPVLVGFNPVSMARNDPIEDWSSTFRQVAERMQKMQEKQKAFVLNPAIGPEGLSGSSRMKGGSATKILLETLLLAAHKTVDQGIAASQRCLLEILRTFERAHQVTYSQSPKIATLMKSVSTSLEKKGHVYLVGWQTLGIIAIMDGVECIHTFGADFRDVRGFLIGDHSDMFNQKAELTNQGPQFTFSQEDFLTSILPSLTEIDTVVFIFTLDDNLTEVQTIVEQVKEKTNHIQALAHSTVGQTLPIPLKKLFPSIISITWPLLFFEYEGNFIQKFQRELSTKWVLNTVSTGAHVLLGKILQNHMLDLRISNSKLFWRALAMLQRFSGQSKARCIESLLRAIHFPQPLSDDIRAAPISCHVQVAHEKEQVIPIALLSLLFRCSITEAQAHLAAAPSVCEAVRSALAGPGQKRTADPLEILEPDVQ
Sequence of Peroxisome proliferator-activated receptor alpha (Homo sapiens) (Q07869 whole entry, looked up): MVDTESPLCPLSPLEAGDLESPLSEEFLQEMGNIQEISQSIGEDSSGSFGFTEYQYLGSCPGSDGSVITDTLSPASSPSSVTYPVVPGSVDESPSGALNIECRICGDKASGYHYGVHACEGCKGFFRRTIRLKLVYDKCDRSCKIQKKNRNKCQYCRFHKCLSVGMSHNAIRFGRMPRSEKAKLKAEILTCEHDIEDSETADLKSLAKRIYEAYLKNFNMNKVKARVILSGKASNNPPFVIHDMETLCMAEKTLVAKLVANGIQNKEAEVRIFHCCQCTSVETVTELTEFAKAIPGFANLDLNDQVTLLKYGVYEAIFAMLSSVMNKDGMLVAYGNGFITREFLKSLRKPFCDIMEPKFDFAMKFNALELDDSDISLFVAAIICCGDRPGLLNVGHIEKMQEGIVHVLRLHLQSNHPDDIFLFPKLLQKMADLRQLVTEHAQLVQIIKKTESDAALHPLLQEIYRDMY
Sequence of Tyrosine-protein kinase Yes (Homo sapiens) (P07947 whole entry, looked up): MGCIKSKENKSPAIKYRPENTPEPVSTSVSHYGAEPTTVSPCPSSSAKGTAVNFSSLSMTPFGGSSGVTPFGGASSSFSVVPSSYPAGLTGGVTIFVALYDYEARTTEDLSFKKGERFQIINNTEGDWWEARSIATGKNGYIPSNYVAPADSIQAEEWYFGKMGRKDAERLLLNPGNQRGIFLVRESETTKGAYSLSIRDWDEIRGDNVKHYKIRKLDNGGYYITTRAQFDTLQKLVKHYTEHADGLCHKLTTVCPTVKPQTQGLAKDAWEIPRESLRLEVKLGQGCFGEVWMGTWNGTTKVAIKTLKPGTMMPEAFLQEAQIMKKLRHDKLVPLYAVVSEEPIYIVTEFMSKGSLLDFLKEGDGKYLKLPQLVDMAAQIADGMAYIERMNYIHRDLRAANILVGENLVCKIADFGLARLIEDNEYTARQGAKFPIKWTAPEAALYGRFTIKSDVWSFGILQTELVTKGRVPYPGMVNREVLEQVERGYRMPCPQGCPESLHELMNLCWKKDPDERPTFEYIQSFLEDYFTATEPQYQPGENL
Sequence of Ubiquitin carboxyl-terminal hydrolase 2 (Homo sapiens) (O75604 whole entry, looked up): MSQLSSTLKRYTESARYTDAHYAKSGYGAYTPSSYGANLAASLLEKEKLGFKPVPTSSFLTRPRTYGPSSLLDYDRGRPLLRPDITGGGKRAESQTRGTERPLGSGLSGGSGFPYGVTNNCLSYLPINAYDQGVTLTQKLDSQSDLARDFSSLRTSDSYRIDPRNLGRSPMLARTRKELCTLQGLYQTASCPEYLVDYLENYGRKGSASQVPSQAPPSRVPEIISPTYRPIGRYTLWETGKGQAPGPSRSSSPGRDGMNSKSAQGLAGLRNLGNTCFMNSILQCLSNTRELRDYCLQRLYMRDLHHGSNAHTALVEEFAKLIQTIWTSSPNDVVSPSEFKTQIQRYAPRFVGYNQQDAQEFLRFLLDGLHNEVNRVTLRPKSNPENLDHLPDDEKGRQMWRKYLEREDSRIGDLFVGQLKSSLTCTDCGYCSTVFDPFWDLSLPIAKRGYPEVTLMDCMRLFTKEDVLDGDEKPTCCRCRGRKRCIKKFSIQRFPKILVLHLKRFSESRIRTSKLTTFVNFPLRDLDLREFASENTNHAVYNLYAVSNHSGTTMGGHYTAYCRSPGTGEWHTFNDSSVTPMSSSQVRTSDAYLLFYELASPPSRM
Sequence of Nuclear receptor ROR-gamma (Homo sapiens) (P51449 whole entry, looked up): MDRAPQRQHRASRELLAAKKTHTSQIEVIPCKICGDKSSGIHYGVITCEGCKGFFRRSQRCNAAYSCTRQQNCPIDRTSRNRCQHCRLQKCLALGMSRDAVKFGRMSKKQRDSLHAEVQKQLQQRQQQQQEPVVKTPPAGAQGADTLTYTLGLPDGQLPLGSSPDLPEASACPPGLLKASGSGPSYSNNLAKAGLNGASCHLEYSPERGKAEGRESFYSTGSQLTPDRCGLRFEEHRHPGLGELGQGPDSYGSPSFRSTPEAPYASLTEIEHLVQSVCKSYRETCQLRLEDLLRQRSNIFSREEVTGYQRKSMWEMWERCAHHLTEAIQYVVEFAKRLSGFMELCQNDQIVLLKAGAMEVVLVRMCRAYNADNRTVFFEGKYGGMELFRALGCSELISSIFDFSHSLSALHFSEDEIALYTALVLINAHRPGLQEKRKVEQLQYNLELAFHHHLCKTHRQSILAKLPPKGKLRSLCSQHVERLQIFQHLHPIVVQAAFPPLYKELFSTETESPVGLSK

Nc1c2ccccc2nc2ccccc12
active: Potency [1] 9.44 µM | Potency [2] 15 µM
inactive: max response [3] -4.95% | outcome [4] | outcome [5]

c1ccc2occc2c1
inactive: activation [6] -0.808% and 0.0616% and -0.684% | Potency [1] | Potency [2] | outcome [7] | activation [8] 2.4% | max response [3] 0.199% and 3.33% and -1.19% | Potency [9] | outcome [5]
active: Potency [8] 1.26 mM and 25.1 µM

Brc1ccccc1-c1ccccc1
inactive: activation [6] -0.27% | Potency [1] | Potency [2] | outcome [7] | outcome [10] | max response [3] -0.0593% | outcome [4] | outcome [5]

CC(C)(c1ccc(O)cc1)c1ccc(O)cc1
inactive: activation [6] -0.409% and -2.36% and -2.41% | outcome [7] | activation [8] 3.05% and 4.15% and 3.72% | max response [3] -6.65% and -3.38% and -3.11% | outcome [4] | outcome [5]

Nc1ncnc2n[nH]c(Nc3ccc(F)cc3)c12
inactive: outcome [11] | outcome [12] | outcome [13] | outcome [14] | outcome [15]

Cn1cnc2c(NCc3ccccc3)nc(NCCO)nc21
inactive: outcome [11] | outcome [12] | outcome [13] | outcome [14] | outcome [15]

C[C@@H](O[C@H]1OCCN(Cc2n[nH]c(=O)[nH]2)[C@H]1c1ccc(F)cc1)c1cc(C(F)(F)F)cc(C(F)(F)F)c1
inactive: Potency [16] | outcome [17]

O=C1NC(c2cccc([N+](=O)[O-])c2)=CCN1c1ccccc1O
inactive: outcome [11] | outcome [12] | outcome [13] | outcome [14] | outcome [15]

Brc1ccc([C@H]2CN3CCSC3=N2)cc1
inactive: outcome [12] | outcome [13] | outcome [14] | outcome [15]

N[C@@H](Cn1ccc(=O)c(O)c1)C(=O)O
inactive: outcome [11] | outcome [12] | outcome [13] | outcome [14] | outcome [15]

CCN(CC)CCNC(=O)c1ccc(NS(C)(=O)=O)cc1
inactive: outcome [11] | outcome [15]

Clc1ccc2c(c1)N=C(N1CCNCC1)c1ccccc1N2
inactive: outcome [11] | outcome [12] | outcome [13] | outcome [14] | outcome [15]

COc1cccc2c1[C@@H]1CN(CCCCn3c(=O)[nH]c4c(sc5ncc(-c6ccccc6)nc54)c3=O)C[C@@H]1CO2
inactive: outcome [12] | outcome [13] | outcome [14] | outcome [15]

Cc1ncc(CO)c(CO)c1O
inactive: activation [8] -1.88% | max response [3] -1.89% | outcome [4]

CN1CCC(Nc2ncc3ncnc(Nc4ccc(F)c(Cl)c4)c3n2)CC1
active: Potency [16] 3.45 µM
inactive: outcome [17]

O=C1NC(=O)/C(=C/c2ccc3c(c2)OC(F)(F)O3)S1
inactive: outcome [11] | outcome [12] | outcome [13] | outcome [15]

NC(N)=NCCCCN=C(N)N
inactive: outcome [11] | outcome [12] | outcome [13] | outcome [14] | outcome [15]

CN(C)c1cc2c(Nc3ccc4c(cnn4Cc4ccccc4)c3)ncnc2cn1
active: Potency [16] 0.207 µM
inactive: outcome [17] | outcome [11] | outcome [12] | outcome [15]

OCCOCCN1CCN(C(c2ccccc2)c2ccc(Cl)cc2)CC1 (centres undefined)
inactive: max response [3] -2.06% | outcome [4]

COC(=O)C1=CO[C@@H](O)[C@@H]2C(CO)=CC[C@H]12
inactive: outcome [11] | outcome [12] | outcome [13] | outcome [14] | outcome [15]

Cc1nn(-c2ccccc2)c(C)c1/C=N/N1CCN(Cc2ccccc2)CC1
inactive: outcome [11] | outcome [12] | outcome [13] | outcome [14] | outcome [15]

CC(=O)Nc1ccc(S(=O)(=O)Nc2cc(C)on2)cc1
inactive: outcome [18] | outcome [19] | outcome [20]

O=[N+]([O-])c1ccc(-c2nc(-c3ccc(F)cc3)c(-c3ccncc3)[nH]2)cc1
inactive: outcome [11] | outcome [12] | outcome [13] | outcome [14] | outcome [15]

O=C(Oc1ccccc1)c1cccc(C(=O)Oc2ccccc2)c1
inactive: max response [3] 4.8%

C[N+](C)(C)CCO
inactive: outcome [11] | outcome [12] | outcome [13] | outcome [14] | outcome [15]

CC(C)N(CCC(=O)c1ccc2ccccc2c1)Cc1ccccc1
inactive: outcome [11] | outcome [12] | outcome [13] | outcome [14] | outcome [15]

Nc1ccc(O)cc1
inactive: max response [3] -0.783%

CCN(CC)CCOc1ccc(/C(=C(\Cl)c2ccccc2)c2ccccc2)cc1
inactive: activation [8] -0.728% | max response [3] 11.1% | outcome [4]

COc1ccccc1N1CCN(CCN2C(=O)CC3(CCCC3)CC2=O)CC1
inactive: outcome [11] | outcome [12] | outcome [13] | outcome [14] | outcome [15]
